Results on 45 compounds are retold here after paper PMC4336329 (PLoS ONE, 2015).

About 14,000 (4.5%) of roughly 310,000 compounds showed an effect of 50% or more. Effects have a minus sign here. Shown is part of a subset that was picked to be rich in strong results.
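Also: peak tail current of the secondary pulse compared with the same well before compound.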

Chain of human ether-à-go-go-related gene (hERG) potassium channel (Q12809 whole entry, looked up): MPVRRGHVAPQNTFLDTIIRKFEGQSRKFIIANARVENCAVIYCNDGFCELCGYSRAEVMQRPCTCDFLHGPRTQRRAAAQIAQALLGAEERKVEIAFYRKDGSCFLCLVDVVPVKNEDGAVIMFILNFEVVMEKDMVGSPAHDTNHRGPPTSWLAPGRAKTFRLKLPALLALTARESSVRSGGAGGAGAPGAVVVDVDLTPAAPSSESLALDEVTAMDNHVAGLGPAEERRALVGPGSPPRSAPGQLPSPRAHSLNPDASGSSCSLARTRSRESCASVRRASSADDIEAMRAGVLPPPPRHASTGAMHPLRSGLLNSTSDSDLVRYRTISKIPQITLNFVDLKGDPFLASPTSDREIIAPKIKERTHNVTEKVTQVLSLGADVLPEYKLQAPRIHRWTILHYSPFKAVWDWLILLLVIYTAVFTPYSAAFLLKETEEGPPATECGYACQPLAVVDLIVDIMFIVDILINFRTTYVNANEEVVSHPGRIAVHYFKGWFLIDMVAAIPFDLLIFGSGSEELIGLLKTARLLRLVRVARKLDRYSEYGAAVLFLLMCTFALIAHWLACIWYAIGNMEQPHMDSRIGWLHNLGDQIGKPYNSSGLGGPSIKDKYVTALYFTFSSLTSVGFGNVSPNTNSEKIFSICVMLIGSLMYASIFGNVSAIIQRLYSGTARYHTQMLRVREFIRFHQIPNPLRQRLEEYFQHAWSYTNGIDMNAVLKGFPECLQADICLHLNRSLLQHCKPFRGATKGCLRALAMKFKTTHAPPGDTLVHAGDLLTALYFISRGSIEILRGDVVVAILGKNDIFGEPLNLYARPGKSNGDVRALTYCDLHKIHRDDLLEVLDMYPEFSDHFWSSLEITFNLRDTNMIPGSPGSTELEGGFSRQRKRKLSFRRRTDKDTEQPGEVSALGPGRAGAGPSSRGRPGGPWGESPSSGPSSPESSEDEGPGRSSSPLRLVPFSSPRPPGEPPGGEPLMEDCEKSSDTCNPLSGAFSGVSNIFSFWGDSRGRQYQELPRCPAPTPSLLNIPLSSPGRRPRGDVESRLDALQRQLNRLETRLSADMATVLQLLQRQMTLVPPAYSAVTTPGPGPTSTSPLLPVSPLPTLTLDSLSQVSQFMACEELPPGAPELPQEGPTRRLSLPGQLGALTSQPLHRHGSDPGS

The assay concerns the target human ether-à-go-go-related gene (hERG) potassium channel (human, UniProt Q12809). The assay can be described thus: primary screen, population patch clamp on CHO cells stably expressing hERG; higher = less effect of the substance.
Turning to `COc1cccc(CN2CCN(CC#Cc3ccccc3)CC2CCO)c1` (stereo not drawn), the “hERG current change (%, negative = inhibition) at 10uM” value is -30.6%. In the case of `OCCC1CN(Cc2ccon2)CCN1Cc1ccc(F)c(F)c1` (stereo not drawn) it was -13.9%; in that of `COc1ccc(C(=O)NCc2nnc(SCC(=O)Nc3cccc(OC)c3)o2)cc1`, -1.25%; in that of `COc1ccc(-c2cc(=O)oc3cc(OC(=O)C4CCCCC4)c(Cl)cc23)cc1`, 11.2%.

Turning to `c1ccc2nc3c(nc2c1)c1ccccc1n3CCN1CCOCC1`, the “hERG current change (%, negative = inhibition) at 10uM” value is reported as -48.5%.

For the compound `Cc1ccc(CS(=O)(=O)Cc2ccc(C(=O)NCCCN3CC(C)CC(C)C3)o2)cc1` (stereo not drawn), the “hERG current change (%, negative = inhibition) at 10uM” value is -60.2%. Turning to `Cc1cc(C)cc(NC(=O)C(OC(=O)Cn2cnc3c2c(=O)n(C)c(=O)n3C)c2ccccc2)c1` (stereo not drawn), the “hERG current change (%, negative = inhibition) at 10uM” value was -69.7%. In the case of `CCCOc1ccc(N2C(=O)CC(NCc3ccncc3)C2=O)cc1` (stereo not drawn) it was -11.6%. Regarding `C=CCOCCN(CCOCC=C)C1=NS(=O)(=O)c2ccccc21`, the “hERG current change (%, negative = inhibition) at 10uM” value was 12.5%. As to `Br.CCN(CC)CCn1c(=N)n(CC(=O)c2ccc(C)cc2)c2ccccc21`, the “hERG current change (%, negative = inhibition) at 10uM” value was -40.8%. In the case of `CC(O)CNc1nc2sc3c(c2c(=O)n1CCc1ccccc1)CCCCC3` (stereo not drawn) it was 13.1%; in that of `Cc1ccc2nc(Cl)c(/C=N/NC(=O)[C@H]3C[C@@H]3c3ccccc3)cc2c1`, 19.5%; in that of `CCc1ccccc1NC1=NCC(=O)N1Cc1ccccc1`, 4.53%. The result for `Cn1nc(-c2ccc(Cl)cc2)c2cc(C(=O)NC3CC3)sc21` reads -1.54%; that for `O=C(NC1CC2CCCC(C1)N2C(=O)Nc1ccccc1)C1CC1` (stereo not drawn), 6.44%.

For the compound `O=C(CCn1c(SCC(=O)NCc2ccco2)nc2ccccc2c1=O)NCCc1ccccc1`, the “hERG current change (%, negative = inhibition) at 10uM” value is given as -34.5%. The result for `Cc1noc(C)c1CSCC(=O)Nc1cc(C(F)(F)F)ccc1N1CCOCC1` reads -37.9%; that for `CC(=O)c1cccc(OCc2cc(C(=O)N(C)C(C)c3ccccn3)no2)c1` (stereo not drawn), -4.32%; that for `CCOc1ccc(N2Cc3ccccc3C2)cc1`, -2.48%.

Consider `COC(=O)c1sccc1N/N=C/c1cccc(Oc2ccccc2)c1`, for which the “hERG current change (%, negative = inhibition) at 10uM” value is given as -7.09%. Consider `CCOc1ccccc1C(C(=O)NCCOC)N(CCOC)C(=O)Cn1nnc2ccccc21` (stereo not drawn), for which the “hERG current change (%, negative = inhibition) at 10uM” value is listed as 18.5%. In the case of `OCC(Cc1ccccc1)Nc1c2ccccc2nc2ccccc12` (stereo not drawn), the “hERG current change (%, negative = inhibition) at 10uM” value is on record as -71.2%.

With `Cc1ccc(-n2cc3c(=O)n(C)c(=O)n(C)c3c2)cc1C`, the “hERG current change (%, negative = inhibition) at 10uM” value is listed as -6.21%. In the case of `O=C(CCN1C(=O)c2ccccc2C1=O)Nn1cnnc1` it was -0.368%.

Turning to `CCN(CC(=O)NCc1cccs1)C(=O)c1cccc(S(=O)(=O)NC)c1`, the “hERG current change (%, negative = inhibition) at 10uM” value came to -12.2%. Consider `COc1ccccc1NC(=O)/C(=C/c1cccs1)NC(=O)c1ccco1`, for which the “hERG current change (%, negative = inhibition) at 10uM” value is -33.1%. The result for `CCNC(=O)/C(C#N)=C/c1c(N2CCCCCC2)nc2ccccn2c1=O` reads -9.13%; that for `OCCC1CN(Cc2ccc(Oc3ncccn3)cc2)CCN1CCc1ccccc1` (stereo not drawn), -55.2%; that for `O=C(N/C(=C/c1cccc([N+](=O)[O-])c1)C(=O)N1CCCC1)c1ccccc1`, -46%. In the case of `CSc1ccc(CCCCCCOC(=O)C(C)(C)C)cc1` it was 3.95%; in that of `O=C(/C=C/c1ccc(F)cc1)NCC1(c2ccccc2)CCOCC1`, -50.5%; in that of `Cl.Oc1ccccc1Nc1nc(NCC2CCCO2)c2ccccc2n1` (stereo not drawn), -67.5%. Consider `CN1c2ccccc2C(O)=C(C(=S)Nc2ccccc2)S1(=O)=O`, for which the “hERG current change (%, negative = inhibition) at 10uM” value is 22.7%. With `CCOc1ccc(N(CC(=O)NCc2ccc(C)cc2)S(=O)(=O)c2c(C)[nH]c(=O)[nH]c2=O)cc1`, the “hERG current change (%, negative = inhibition) at 10uM” value is listed as 6.73%.

Consider `Cc1cccc(NC(=O)N2CCC(n3nnc4cc(C)ccc43)CC2)c1`, for which the “hERG current change (%, negative = inhibition) at 10uM” value is -62.9%.

With `COc1ccc(N2CC(C(=O)Nc3nc4ccc(F)cc4s3)CC2=O)c(OC)c1` (stereo not drawn), the “hERG current change (%, negative = inhibition) at 10uM” value was -56.3%.

For `Cl.c1ccc(CN2CCN(c3nc(NCc4ccco4)c4ccccc4n3)CC2)cc1`, the “hERG current change (%, negative = inhibition) at 10uM” value is given as -68.3%. The result for `CCCCCCCNC(=O)CN1C(=O)CSc2ccc(S(=O)(=O)N3CCOCC3)cc21` reads -17.7%. In the case of `O=C(NCc1ccccn1)c1cc(-c2ccccc2)nc2ccccc12` it was -25.2%.

As for `CCCCN(C(=S)Nc1cccc(SC)c1)C1CCN(C(C)=O)CC1`, the “hERG current change (%, negative = inhibition) at 10uM” value came out at -28.9%. The result for `CCOc1ccc(N(CC(=O)Nc2ccc(OC)cc2)S(C)(=O)=O)cc1` reads 3.39%; that for `COc1ccc(NC(=O)CN(C)C(=O)c2ccccc2SCC(=O)N2CCCC2)cc1`, 10.5%.

With `Cc1c(Cl)c([N+](=O)[O-])nn1CC(=O)NC(C)C1CC2CCC1C2` (stereo not drawn), the “hERG current change (%, negative = inhibition) at 10uM” value is recorded as -12.9%. For the compound `O=C(Cn1cc(SCc2ccc(Cl)cc2)c2ccccc21)N1CCOCC1`, the “hERG current change (%, negative = inhibition) at 10uM” value is -53.3%.

Turning to `COc1ccc(C(C)NCCC(c2ccc(OC(C)C)cc2)c2ccccc2OC)cc1` (stereo not drawn), the “hERG current change (%, negative = inhibition) at 10uM” value is given as -64.2%.
